Compound activity deposited in PubChem BioAssay by Broad Institute.
This excerpt belongs to a sample that is enriched for hits.
Tg IFNy HTS: inhibitors of Toxoplasma gondii growth with IFN-gamma; Toxoplasma gondii growth in IFN-gamma-treated host cells; hits give low values; activity change, negative = inhibition, % (no concentration beside the values); 3.8% of 69,000 active; AID 1259416; in the data active = activity change below about -70%, passing the limit was not always enough;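 also: host cells are HeLa cells infected with Toxoplasma gondii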
* hit, by the source's call; i = inactive.

SMILES | Tg IFNy HTS
Cc1cccnc1N1CCN(C(=O)c2cn(CC3CCCNC3)nn2)CC1 (configuration not stated) | 1.9
C[C@]12CCC(=O)C=C1CCC1C2C(=O)C[C@@]2(C)C1CC[C@]2(O)C(=O)CO (some centres not stated) | 11.6
C=CC(=O)Nc1cccc(Oc2nc(Nc3ccc(N4CCN(C)CC4)cc3)ncc2Cl)c1 | -57.1
O=C(C[C@H]1CC[C@@H]2[C@H](COC[C@@H](O)CN2C(=O)Cc2ccccc2)O1)NC1Cc2ccccc2C1 | 15.3
CC(=O)Nc1cc(OC(C)=O)c2nonc2c1OC(C)=O | -75.1*
CCOc1ccc(NC(=O)CN2CCC3(CC2)N=C(c2ccc(C)c(C)c2)C(=O)N3)cc1 | 0.2
Cc1cc(NC(=O)c2cccc(CN(C)Cc3snnc3C)c2)n(C)n1 | 6.1
Cn1cnc(S(=O)(=O)N2CCCC(N)CC2)c1 (configuration not stated) | -1.3
O=C(Nc1cc(F)cc(F)c1)N1CCCC2(C1)Nc1cccnc1NC2=NC1CCCC1 (configuration not stated) | -86.4*
COc1cccc(S(=O)(=O)N2C[C@@H]3N[C@H](C2)C3c2ccc(-c3ccccc3F)cc2)c1 (some centres not stated) | -31.2
CCOC(=O)N1CCC2(CC1)OC(=O)C(C)=C2C(=O)Nc1ccc(F)cc1F | 68.8
Cc1c(C(=O)NCCCN2CC(C)CC(C)C2)oc2ccc3c(c12)C(O)CC1(CCCCC1)O3 (configuration not stated) | -112.0*
CN(Cc1ccc2c(c1)OCO2)Cc1cc2n(n1)CCCNC2 | 0.0
CCOc1cccc(CC(=O)N2CCc3c([nH]c4ccccc34)C2c2cccnc2)c1OCC (configuration not stated) | 11.3
CCOc1nc2c(c(C)nn2-c2cccc(C)c2)c(C)c1CCC(=O)NCCc1c[nH]c2ccccc12 | -78.9*
CC1Cc2cc(CNCc3cc(-c4ccc(F)cc4)c[nH]c3=O)ccc2O1 (configuration not stated) | i
CC1=CC(C)(C)N=C(Nc2nc(C)c3cc(C)cc(C)c3n2)N1 | -99.0*
CCc1ccc(Nc2nc(C(=O)NCCCN3CCc4ccccc4C3)nc3ccccc23)cc1 | -51.5
Cc1ccc2[nH]c3c(c2c1)CCNC31C(=O)Nc2ccccc21 (configuration not stated) | 36.0
CCOc1ccc2[nH]c(=O)c(CN3CCCN(C(=O)C4CC4)CC3)cc2c1 | -82.7*
COc1cc(C(=O)N2CCc3c([nH]c4ccccc34)C2c2ccc(Cl)cc2)cc(OC)c1OC (configuration not stated) | 0.5
CCC1CN(Cc2c(Cl)cncc2Cl)CCN1C(C)C (configuration not stated) | 4.5
O=S(=O)(N1CCCC1)N1CCn2cncc2C1 | 4.8
COc1ccc2[nH]cc(C(=O)CCl)c2c1 | -26.1
Cc1cccc(-c2nnc(-c3nc(NCc4cccnc4)c4ccccc4n3)o2)c1 | 231.8
SMILES | Tg IFNy HTS
c1ccc(-c2nnc(-c3nc(NCc4ccco4)c4ccccc4n3)o2)cc1 | i
Nc1ncnc(SCc2c(Cl)cccc2Cl)n1 | -81.0*
Nc1c(C(=O)O)sc2cc(C(F)(F)F)cnc12 | 96.4
O=S(=O)(NCCc1csc(-c2ccc(Cl)cc2)n1)c1ccc(F)cc1F | -11.4
COc1ccc(C(=O)N2CCC3(CC2)CC(OCC2CC2)CO3)cc1 (configuration not stated) | 50.2
CCOc1ccn(-c2ccc(F)cc2)c(=O)c1C(=O)Nc1ccc(Oc2ccnc(N)c2Cl)c(F)c1 | -57.8
COc1ccc(CN2CCN(c3ccc(Cl)cn3)CC2)c(OC)c1OC | -2.6
Cc1ccc(C(=O)Nc2ccc(-c3nc(Cn4cccn4)c(C)o3)cc2)c(C)c1 | -58.8
C=CCN1C(=O)CCCC12CCCN(S(=O)(=O)Cc1ccc(C)cc1)C2 (configuration not stated) | 1.9
O=C(NCCc1csc2c1CCCC2)c1cn(CC2CCCNC2)nn1 (configuration not stated) | -78.4*
C[C@H](CO)N1C[C@H](C)[C@@H](CN(C)S(=O)(=O)c2ccccc2F)Oc2ncc(/C=C/c3ccccc3)cc2C1=O | -13.5
Cc1ccc(S(=O)(=O)Nc2ccc3c(c2)CCC(=O)N3CC(C)C)cc1Cl | -93.1*
O=C(c1cccc(F)c1)N1CCc2c([nH]c3ccccc23)C1c1ccc(Cl)cc1 (configuration not stated) | -52.5
COc1ccc(C2NC(=S)NC3=C2CCc2ccccc23)cc1 (configuration not stated) | 89.1
COc1cccc(-n2c(=O)c(C(=O)NCc3ccccc3Cl)c(O)c3cccnc32)c1 | -91.0*
Cc1cccnc1-n1cccc1CN1CCCC(CO)C1 (configuration not stated) | 110.6
C[C@@H](Cn1nnc2ccccc21)NC(=O)c1ccc2c(c1)OCO2 | 64.6
CCN(CC)Cc1ccc2cc(COC(=O)Nc3ccc(C(=O)NO)cc3)ccc2c1 | -83.0*
CCN1CCC2(CN(c3ncccn3)CC23CCN(C(=O)c2cccnc2)CC3)C1=O (configuration not stated) | 153.0
O=C1C(=O)N2C(=C1C(=O)N1CCCCCC1)c1ccccc1CC21CCCC1 | 117.3
CCOC(=O)c1ccc(NC(=O)N2CCC3(CC2)c2cccn2-c2ccc(C)cc2N3CC)cc1 | -45.6
CC12CCC3c4ccc(O)cc4C=CC3C1CCC2=O (configuration not stated) | -88.4*
CCCNC(=O)c1nc(Nc2ccc(F)cc2)c2ccccc2n1 | -33.0
CCCCCCCCCCCCN1CCCCCC1=O | 21.2
CCN(CC)C(=O)CN1CCC(Cc2cc(NC3CCCC3)nc(C)n2)CC1 | -17.1
SMILES | Tg IFNy HTS
Cc1cccc(S(=O)(=O)NCCc2csc(-c3ccc(F)cc3)n2)c1 | 2.7
CCO[C@@H]1CO[C@@]2(CCCN(S(=O)(=O)N(C)C)C2)C1 | -1.5
CCn1c(C2CCN(Cc3cc(-c4ccccc4)no3)CC2)nn(C)c1=O | -1.9
Cc1nnsc1CN(C)c1nccc(CCC(F)(F)F)n1 | -0.1
CC(=O)[C@@]1(O)CC[C@H]2[C@@H]3CCC4=CC(=O)CC[C@]4(C)[C@H]3CC[C@@]21C | 7.9
CC1=C(C(=O)NCCCN2CCCC(C)C2)C2(CCN(S(C)(=O)=O)CC2)OC1=O (configuration not stated) | 20.7
O=S(=O)(Cc1cc(Cl)sc1Cl)c1ccc(Cl)cc1 | -101.0*
Cc1ccc(N2CC3(CCN(CC4CC4)C3)CC2=O)s1 (configuration not stated) | 51.2
COc1ccc(-c2noc(-c3nnn(Cc4nc(-c5ccccc5OC)oc4C)c3C)n2)cc1OC | -4.2
O=C(O)CC(NC(=O)Nc1ccccc1)c1ccsc1 (configuration not stated) | 114.3
COc1ccc(NC(=O)N2CCOCC2)cc1 | 33.3
Cn1c(-c2ccc(Cl)cc2)cs/c1=N\C(=S)NCCc1ccccc1 | -57.0
CCCCCN(CCCOC)C(=O)[C@@H](CCC(=O)O)NC(=O)c1ccc(Cl)c(Cl)c1 | 2.0
CCN1CCOCC12CCN(C(=O)c1cnccn1)CC2 | -11.4
CC1=Nc2ccc(-c3ccccc3)cc2C1(C)C | -98.9*
CCOC(=O)c1nc(Nc2ccc(C(C)C)cc2)c2ccccc2n1 | -41.1
COC(=O)C1=C(C)NC(C)=C(C(=O)OCCN(C)Cc2ccccc2)C1c1cccc([N+](=O)[O-])c1 (configuration not stated) | 16.4
CN(C)C(=O)COC[C@]12COC[C@H]1CN(S(C)(=O)=O)C2 | 5.6
Cc1ccc2[nH]c(=O)c(-c3nc(C(C)(C)C)no3)c(O)c2c1 | 107.3
O=C(/C=C/c1ccccc1)NC(NC(=S)Nc1cccc2cccnc12)C(Cl)(Cl)Cl (configuration not stated) | -35.8
CS(=O)(=O)N1C[C@H]2COC[C@@]2(C(=O)NCc2ccccn2)C1 | -9.4
CCN1c2ccccc2C(=O)NC12CCN(C(=O)c1ccc(OC)cc1)CC2 | 35.2
CN(Cc1nc2ccccc2[nH]1)Cc1cccc2ncccc12 | 0.2
